Measurements published in the supplement of paper PMC3334620.
In all, about 33,000 sequences were measured (“E-score (-0.5 to 0.5)”: median about -0.0014, highest 2% from about 0.25 on). Shown is part of a subset that was picked to be rich in the highest values.

Biological target: T1, Cad1 (UniProt P24813)
T1 sequence: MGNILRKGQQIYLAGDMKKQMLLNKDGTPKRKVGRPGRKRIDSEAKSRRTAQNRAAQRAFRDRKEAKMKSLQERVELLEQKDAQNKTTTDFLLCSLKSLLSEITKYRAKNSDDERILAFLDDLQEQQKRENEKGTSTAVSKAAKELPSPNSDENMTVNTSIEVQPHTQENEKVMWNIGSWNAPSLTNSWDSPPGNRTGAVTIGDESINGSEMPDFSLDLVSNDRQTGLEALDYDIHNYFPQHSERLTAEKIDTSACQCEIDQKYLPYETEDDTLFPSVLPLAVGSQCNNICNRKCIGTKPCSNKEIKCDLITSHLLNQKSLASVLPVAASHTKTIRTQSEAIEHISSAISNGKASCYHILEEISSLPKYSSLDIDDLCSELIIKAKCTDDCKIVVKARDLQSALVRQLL
Assay: PBM E-score (8-mer binding enrichment) (E-score (-0.5 to 0.5)); higher = stronger / more preferred TF binding
Details: protein concentration: 100 nM; construct: GST-full length
Protocol: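 Universal 'all 10-mer' protein binding microarrays (Agilent AMADID 015681) probed with GST-tagged S. cerevisiae TFs (full-length or DBD) made by in vitro transcription/translation (PURExpress), about 100-200 nM. Bound TF was detected with fluorescent anti-GST. Each ungapped 8-mer (which stands for itself and its reverse complement) is scored by the PBM enrichment score (E-score), a modified Wilcoxon-Mann-Whitney statistic from -0.5 to +0.5, computed with the Universal PBM Analysis Suite. Scale: above 0.35 generally sequence-specific binding.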

| Sequence | PBM E-score |
| --- | --- |
| GATTCCTA | 0.0143 |
| AGAGACGG | 0.0418 |
| ATAACAAA | 0.312 |
| GCTGACCC | -0.145 |
| ATTCAATG | 0.114 |
| AATCATGG | 0.048 |
| CCCCGGAG | -0.2 |
| CTGTAGCC | -0.0863 |
| ATTTAATG | 0.213 |
| AGGAATTG | 0.0938 |
| TATATGGA | -0.0332 |
| ATGCATTC | 0.196 |
| GGGACGAA | -0.108 |
| CTCCCTGA | -0.247 |
| ACACCCGA | 0.134 |
| CCTAGACC | -0.179 |
| GTATAATA | 0.283 |
| ACTCTAAG | -0.094 |
| CCTCAATC | 0.0973 |
| AGCTCCAG | -0.181 |
| ATAATATA | 0.227 |
| CGTAACAA | 0.0611 |
| GATATATC | 0.211 |
| AATATTCA | 0.157 |
| GTTAATCA | 0.318 |

| Sequence | PBM E-score |
| --- | --- |
| GATACACA | 0.0908 |
| ACACCAAA | 0.254 |
| CTCTGGGA | -0.252 |
| CTTTACTA | 0.213 |
| ACCTAATC | 0.259 |
| ACTATAGG | -0.161 |
| ACTGGTCA | -0.0283 |
| GACGAAAC | 0.144 |
| CCTGCCCA | -0.0659 |
| GGGCATTA | -0.152 |
| AAAATTAC | 0.072 |
| CCGCATTA | 0.172 |
| ACTAATGA | 0.128 |
| ATTATGTG | 0.25 |
| ACTACTAC | 0.0727 |
| GTATCAAA | 0.142 |
| GTGATTAA | 0.228 |
| CTGGCCAC | 0.00652 |
| AAGACAAC | 0.336 |
| CGCCCTGC | -0.128 |
| CTTAATAA | 0.383 |
| CATATCAA | 0.259 |
| ATATTAAT | 0.368 |
| ATTTGTAA | 0.411 |
| GATAATAA | 0.0805 |

| Sequence | PBM E-score |
| --- | --- |
| TCCTGACA | 0.125 |
| AGCAATCG | 0.27 |
| AGGTCCGG | 0.0244 |
| CACACTCG | 0.0692 |
| ACTCGAGG | 0.107 |
| GATAAATA | 0.123 |
| ACGAAAAC | 0.259 |
| AATATTCT | 0.126 |
| ACATGTAT | 0.204 |
| AAGTATGG | 0.00171 |
| GTAAGCTA | 0.298 |
| AGAAGGCT | -0.299 |
| CGTCAGGC | -0.125 |
| CCCGCCTA | 0.0947 |
| TAATATGA | 0.133 |
| AACGAAAG | 0.0872 |
| GTTAATAA | 0.249 |
| GTTACGAA | 0.17 |
| ATGAAAAG | 0.0321 |
| AAATTCCA | 0.308 |
| ACATAAGC | 0.107 |
| CACGAACA | 0.249 |
| AACGTAAA | 0.0278 |
| GATAGTGA | 0.157 |
| CAGGGCTC | -0.158 |

| Sequence | PBM E-score |
| --- | --- |
| CGCGCGAA | 0.175 |
| ACGATCGT | -0.0266 |
| AGACTCAG | 0.0244 |
| CAAGGGAC | -0.0828 |
| TATAGGAA | 0.127 |
| ATCGCGAG | 0.264 |
| CCAGTGCC | -0.0306 |
| ATCGCGCA | 0.0635 |
| ACAAAGTG | 0.0733 |
| ATACATAA | 0.12 |
| ATGACGAA | 0.145 |
| ACATACGA | 0.117 |
| AGTGCGAG | -0.0178 |
| GCCCTCCC | -0.19 |
| AATTTGGG | 0.0286 |
| ACGGAACC | 0.218 |
| CGTTGCTA | 0.103 |
| AAAATTAA | 0.209 |
| AGGCATTA | -0.16 |
| AATCTAGG | 0.00096 |
| ATTCAAGA | 0.0376 |
| AAGAGCTG | 0.0198 |
| GGGATGCA | -0.167 |
| GTGGGTGA | 0.0388 |
| CCGCGAAG | 0.12 |

| Sequence | PBM E-score |
| --- | --- |
| CCCTGAAC | 0.229 |
| GCAGCTGA | 0.0932 |
| AATTAGAC | 0.0936 |
| GGGGATGA | -0.094 |
| TGTATACA | 0.272 |
| CCCTAATC | -0.076 |
| ATAATCCC | -0.033 |
| CCTCGAAC | -0.0906 |
| TCTTATCA | 0.267 |
| ATCCTAGA | -0.0558 |
| GTCAGACA | 0.116 |
| ACGGAAAT | 0.288 |
| CAGGGTCC | -0.134 |
| ACAATTGG | -0.0197 |
| AGGGGGAA | -0.248 |
| AGCAATCC | -0.214 |
| GTCTGCGA | 0.0486 |
| ATTTCCGG | 0.264 |
| CCAGGGCG | -0.18 |
| ACCCAAGT | -0.0625 |
| TTAATCAA | 0.199 |
| ATTCTCCC | 0.115 |
| CTTAAAGA | -0.0851 |
| GGTGCAGA | -0.217 |
| CGTTGGTA | 0.141 |

| Sequence | PBM E-score |
| --- | --- |
| CAGGTGCC | -0.0801 |
| ACTAGGAT | -0.0418 |
| AATGTAAT | 0.324 |
| CGATCGCA | 0.169 |
| ATAGATTG | 0.0192 |
| GCCGCCGA | 0.277 |
| AAGATGTC | -0.188 |
| AGAAAGAA | 0.0147 |
| CGCGTGAC | 0.056 |
| CAAATTTC | 0.201 |
| GCGCGCGC | 0.417 |
| TCTTACAA | 0.0371 |
| AACGAAAC | 0.187 |
| AAAATTAG | 0.269 |
| GGTAGTAA | -0.0434 |
| AATTTGTA | 0.196 |
| AGATACAA | 0.256 |
| TGCCGCCA | 0.0461 |
| TCGTTAGA | 0.0445 |
| AGTAGATA | 0.282 |
| CAAGAGGG | -0.247 |
| CGGAAAAC | 0.221 |
| ATTAAAAA | 0.221 |
| ACTTAGTG | -0.142 |
| CACGCTGA | 0.143 |

| Sequence | PBM E-score |
| --- | --- |
| CAAATATG | 0.135 |
| CGCGCTAG | 0.238 |
| AATGCGCG | 0.305 |
| AAGCACAC | -0.0239 |
| CGGCTGTA | -0.112 |
| GCTAATTA | 0.306 |
| ACAGAACC | 0.0474 |
| TAAGCTTA | 0.378 |
| CCTTAGTA | 0.0752 |
| AAGTAAGA | -0.215 |
| CGGTTGGC | 0.0738 |
| AACGCCTG | 0.0294 |
| TCAGCTGA | 0.31 |
| ATGTTTTA | 0.0134 |
| AGCGTGAG | -0.0272 |
| AGCCAACT | -0.117 |
| GATACACC | 0.257 |
| CACATGTA | 0.109 |
| CGCATGCC | 0.252 |
| CGATCCGA | 0.251 |
| ACTAAGCG | 0.3 |
| CTAACGGC | 0.00942 |
